# tim23-1 inh: growth inhibitors of tim23-1 mutant yeast | S. cerevisiae tim23-1 growth, BacTiter-Glo luminescence, 24 h | AID 463212 | inhibition, % at 20 µM | 330,000 compounds, 1.3% hits;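 active means growth inhibition of the mutant yeast at or above 50%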;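 further: temperature-sensitive mutant grown at 25 °C; plate controls were DMSO-treated mutant yeast for no effect and medium wells lacking yeast for full effect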
# TIM10 inh: inhibits growth of TIM10 yeast strain; S. cerevisiae TIM10 strain growth, BacTiter-Glo luminescence, 24 h; inhibition, % at 10 µM; 330,000 compounds, 1.4% hits;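 active means inhibition of 40% or more at the single tested concentration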;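 further: wild-type TIM10 isogenic control strain grown at permissive 25 °C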
# NLRP3 yeast inh: blocks the NALP3 inflammasome reconstituted in yeast | 330,000 compounds, 0.39% hits | AID 2825 | inhibition, % at 10 µM | Yeast reconstituted NLRP3/ASC/caspase-1, beta-gal luminescence, 24 h;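 active means inhibition of 50% or more; inactive means inhibition below 50%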;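 further: plate controls were induced DMSO wells for no effect and uninduced yeast grown without galactose for full effect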
# tim10-1 inh: inhibits growth of tim10-1 mutant yeast; S. cerevisiae tim10-1 ts strain growth, BacTiter-Glo, 24 h; AID 463190; inhibition, % at 20 µM; 330,000 compounds, 2.2% hits;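 active means inhibition of at least 40%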;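 further: mutant grown at 25 °C; 0% = DMSO wells with yeast and 100% = wells holding no yeast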
# Yeast superoxide: yeast age-related superoxide inhibition as caloric restriction mimetic | S. cerevisiae aged cells, superoxide DHE fluorescence; active compounds read low | superoxide response (% of plate mean), % at 10 µM | 330,000 compounds, 0.18% hits | AID 2690;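 active means superoxide response under a set limit, about three screen SD below normal, cut at about 65% in these data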;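 further: yeast aged for seven days with compound at 30 °C before DHE staining; 100% = average MFI of all compound-treated wells on the plate with controls excluded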
# tim23-1 confirm: confirmation of tim23-1 mutant yeast growth inhibitors. shares compounds with tim23-1 inh. S. cerevisiae tim23-1 growth, BacTiter-Glo luminescence, 24 h. inhibition, % at 20 µM. 4,400 compounds, 83% hits. AID 463218;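 active means inhibition above about 39% in either of two replicate wells at 20 µM, limit read from the data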;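 further: temperature-sensitive tim23-1 mutant grown at 25 °C; 0% = DMSO wells with yeast and 100% = medium wells without yeast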
# * = called active by the depositor; i = inactive; / = not tested or not shown. A selection: hits, their analogues and other compounds. The true share with any hit is near 3.8%.
SMILES,tim23-1 inh,TIM10 inh,NLRP3 yeast inh,tim10-1 inh,Yeast superoxide,tim23-1 confirm
O=C1C=C(c2ccc3[nH]ccc3c2)C[C@@H](c2ccc(F)cc2)C1,53.0*,24.6,4.2,38.8,86.6,50.5*
CCN(CC)c1ccc(/C=N/NC(=S)NC)c(O)c1,27.9,28.2,40.3,-14.4,95.6,/
CCOC(=O)C1CCN(S(=O)(=O)c2cc(Br)cc3c2N(C(=O)C2CC2)CC3)CC1,32.5,33.2,8.2,33.8,97.3,/
Cc1cc(C(=O)c2ccccc2)c(NC(=O)CCl)s1,55.2*,39.7,-15.3,31.4,94.3,38.1
O=C(Nc1ccccc1N(C(=O)c1ccco1)S(=O)(=O)c1cccs1)c1ccco1,54.1*,23.1,-3.7,30.3,85.0,38.5*
O=C(CSc1nnnn1C1CCCC1)c1ccc2c(c1)OCCO2,52.5*,33.6,9.4,39.0,100.1,45.5*
Cc1cccc(N2CCN(c3ccc4cc(S(=O)(=O)N5CCCCC5)ccc4n3)CC2)c1C,10.1,-9.5,9.7,26.4,159.4,/
Cc1cccc(NC(=O)CN(CC2CCCO2)C(=O)c2cc(S(=O)(=O)N(C)C)ccc2F)c1C (stereo unspecified),-5.7,11.1,3.4,-2.1,98.9,/
N#Cc1ccccc1NC(=O)CN1C(=O)NC(Cc2c[nH]c3ccccc23)C1=O (stereo unspecified),0.6,2.8,11.6,-36.5,107.8,/
Cc1ccc(C(=O)NC2=NCCS2)cc1Cl,55.1*,15.3,22.2,-21.3,102.3,46.8*
COc1ccc(C(=O)c2sc(NC(C)C)nc2N)cc1OC,10.6,10.4,8.0,17.5,102.0,/
COc1cc(C(=O)NCCC(=O)NC2CCCCCCC2)cc(OC)c1OC,55.7*,6.6,3.0,9.6,99.9,13.6
Cc1ccccc1C(=O)NC(CC(C)C)C(=O)N1CCN(c2ccccc2)CC1 (stereo unspecified),21.9,17.4,12.8,19.7,109.8,/
COc1cc(CCc2ccccc2)c(C(=O)O)c(O)c1C/C=C(/C)CCC=C(C)C,74.6*,14.8,/,28.1,97.7,19.6
Cc1ccc(C(=O)OCC(=O)NC(=O)c2ccccc2)o1,8.1,-4.7,6.1,4.2,98.8,/
CCOC(=O)c1c(NS(C)(=O)=O)sc2c1CCC(C)C2 (stereo unspecified),56.6*,3.4,-4.4,39.2,74.8,40.1*
Clc1ccccc1-c1ccc2ncnc(NCc3cccs3)c2c1,54.2*,30.6,16.5,27.3,90.6,33.9
Cc1cccc(NC(=O)c2ccc3c(c2)OCCO3)c1,49.9,3.2,27.4,-15.4,/,/
COc1cccc(CNc2ccc([N+](=O)[O-])cc2Cl)c1O,58.1*,13.3,35.8,35.7,94.4,65.2*
COc1ccc(S(=O)(=O)N2CCc3ccccc3C2)cc1,53.3*,29.3,26.7,18.9,90.6,45.5*
O=C(Nc1ccc(F)cc1)c1cc2ccccc2o1,11.9,3.1,24.0,7.6,95.7,/
c1ccc2c(-c3ccc(OCCN4CCCCC4)cc3)c(-c3ccsc3)sc2c1,62.9*,28.5,31.8,-6.4,75.2,65.0*
OC(c1ccccc1)(C1CCCCC1)C(CN1CCOCC1)c1ccccc1 (stereo unspecified),50.4*,26.6,0.6,17.7,108.2,30.8
CCn1c(/C=C2\C(=O)N(C(C)C)c3ccccc32)nc2ccccc2c1=O,55.5*,39.0,13.4,30.6,115.7,41.5*
Cn1nnnc1Sc1ncnc2scc(-c3ccc(C(F)(F)F)cc3)c12,56.0*,0.9,11.3,21.5,93.2,37.9
SMILES,tim23-1 inh,TIM10 inh,NLRP3 yeast inh,tim10-1 inh,Yeast superoxide,tim23-1 confirm
CCCn1c(SCC(=O)Nc2cccc(S(=O)(=O)N3CCCC3)c2)n[nH]c1=O,-4.9,2.2,-6.4,12.2,96.4,/
COc1ccc(-c2nnc(C)c3nocc23)cc1,2.6,1.0,12.9,4.0,106.6,/
CC(=O)c1nnn(-c2ccc([N+](=O)[O-])cc2C)c1C,0.8,-2.3,10.3,-13.1,101.1,/
Cc1ccc(S(=O)(=O)N2C[C@@H]3[C@H]4CC[C@H](C4)[C@@H]3[C@@H](C)[C@H]2C#N)cc1,90.8*,0.0,/,17.5,103.5,39.8*
CCOC(=O)Nc1sc2nc(C)cc(C)c2c1-n1cccc1,50.7*,13.5,29.0,29.1,118.1,29.4
COc1cccc(NCc2cc3c(C(C)(C)C)nn(-c4ccccc4)c3[nH]c2=O)c1,70.3*,36.4,9.6,36.1,95.7,59.3*
Fc1ccccc1-c1nc(NCc2ccccc2)c2ccccc2n1,50.3*,6.3,11.1,35.2,102.9,38.2
N#C/C(=C\c1ccccc1)C(=O)NC1CC1,27.9,23.4,21.2,14.4,102.2,/
C=CCc1ccccc1OCC(=O)N/N=C/c1ccc(OC(C)=O)cc1OC(C)=O,62.6*,36.0,21.7,20.0,95.8,54.6*
CCC(C)(C)C1CCc2[nH]nc(C(=O)NCC3CC3)c2C1 (stereo unspecified),55.9*,35.0,9.4,39.6,85.7,64.0*
CCN(CC)c1ccc(/C=N/NC(=O)c2ccc3c(c2)OCCO3)cc1,58.9*,35.6,23.3,13.3,/,57.4*
Cc1csc2nc(O)c(C(=O)NC3CCCCC3C)c(=O)n12 (stereo unspecified),66.5*,22.7,-5.7,29.8,101.8,44.4*
COc1ccc(N2CCN(C(=O)CCCn3nnnc3CN3CCOCC3)C(C)C2)cc1 (stereo unspecified),-3.0,-1.6,29.1,2.1,91.8,/
c1ccc(-n2nc3c(ccc4cnnc43)[nH]2)cc1,53.4*,21.5,14.5,24.3,100.6,50.3*
CCCN1C(=O)C2(OCCO2)c2cc(Cl)ccc21,9.0,-6.6,10.5,1.4,93.1,/
COc1cc(OC)cc(-c2sc3ccc(OC)cc3c2-c2ccc(OCCN3CCCCC3)cc2)c1,51.8*,6.3,/,14.2,98.5,26.0
CCNc1nc(C23CC4CC(CC(C4)C2)C3)cs1,32.6,2.4,25.9,28.6,88.1,/
COc1cc(CN(C(=O)c2cccs2)C2CCS(=O)(=O)C2)cc(OC)c1OC (stereo unspecified),9.2,-2.9,0.5,15.1,102.0,/
c1ccc(-c2cc3ccccc3cn2)cc1,50.6*,8.4,30.2,-9.3,126.0,75.4*
CCN1CCN(C2=C(NS(=O)(=O)c3ccccc3)C(=O)c3ccccc3C2=O)CC1,9.4,15.0,26.3,3.8,198.8,/
Cc1nn2c(N3CCN(C)CC3)cc(C(C)(C)C)nc2c1-c1ccccc1,-15.2,20.1,19.0,-51.8,i,/
Cc1ccccc1C(=O)Oc1ccc(-c2csnn2)cc1,14.2,1.9,14.9,12.2,98.8,/
CC1=CC(C)C2COC(c3ccc[n+](C)c3)C1C2C (stereo unspecified),2.2,0.7,14.7,7.0,90.3,/
CCc1ccc(NC(=O)c2ccc3nc(N)sc3c2)cc1,54.4*,-19.1,27.6,6.9,85.3,30.8
CC[C@@H]1C(c2ccccc2)=NN(c2ccc(Br)cc2)[C@H]1C(=O)N1CCOC1=O,58.1*,19.6,/,20.5,83.0,39.3
O=C(NC(Cc1ccccc1)C(=O)O)/C(=C\c1ccc(Cl)cc1)NC(=O)c1ccccc1 (stereo unspecified),14.4,1.3,10.5,16.1,99.1,/
COc1ccc(C(=O)NNC(=O)c2ccc3ccccc3n2)cc1,-6.4,8.3,17.7,-3.3,85.4,/
CN(c1ccc(O)cc1)S(=O)(=O)c1ccc2ccccc2c1,51.3*,2.5,44.7,-12.7,89.7,45.0*

# Screening data deposited in PubChem BioAssay by several laboratories.
